IL-1B inflam inh: qHTS for Inhibitors of Inflammasome Signaling: IL-1-beta AlphaLISA Primary Screen; THP-1 LPS/ATP IL-1B secretion, AlphaLISA, 16 h; stronger effect = lower value; activity change, % at 57.5 µM; hit rate 4.7% among 360,000; AID 743279, 2014; in the data active = activity change below about -50%; inconclusive = mostly about -30% to -49%
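THP-1 cells pretreated 1 hr with compounds (up to 57.5 uM final), then stimulated with LPS (250 ng/mL final) plus ATP (1.25 mM final); secreted IL-1B measured by AlphaLISA after 16 hr, decreased signal indicating inhibition.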
HepG2 viability: qHTS for Inhibitors of TGF-b: Cytotox Counterscreen; hit rate 0.76% among 410,000; Potency, µM (highest dose often 46.1 µM), hits mostly cytotoxic; HepG2 CAGA-GFP viability, ATP luminescence, 18 h; AID 588856, 2011
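CellTiter-Glo luminescence gave cytotoxicity after 18 hours at 37 degrees C. The cells were HepG2 CAGA-GFP in 1% FBS DMEM, stimulated with 500 pg/mL TGF-beta after compound addition. %Activity was normalised to no-cell wells (complete cell-killing) and DMSO (no toxicity), and curves were fitted and classified.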
DT40 TDP1 CPT: qHTS for Inhibitors of human tyrosyl-DNA phosphodiesterase 1 (TDP1): qHTS in cells in presence of CPT | hit rate 12% among 420,000 | Potency, µM (top dose mostly 46.2 µM), actives largely listed as inhibitors | chicken DT40 Tdp1-/-;hTDP1 cells + 20 nM CPT, ATP luminescence, 48 h; note: nearly all actives have a fitted effect of over 55% in size
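Chicken DT40 Tdp1-/- cells complemented with human TDP1, 400 cells/well, exposed to compounds plus 20 nM camptothecin for at least 48 h at 37 C; viability read as ATP content by CellTiter-Glo luminescence.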
TGFb SMAD3 inh: qHTS for Inhibitors of TGF-b. HepG2 CAGA-GFP TGF-b/SMAD3 reporter, GFP fluorescence, 18 h; TGF-beta stimulated, 500 pg/mL final. Potency, µM (titrated, usually from 46.1 µM), hits mostly inhibitors. hit rate 1.2% among 410,000. AID 588855, 2011; note: nearly all actives have a fitted effect of over 65% in size
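First, reporter cells (HEPG2 CAGA-GFP) rested 2 h at 37 degrees C. Next, compounds were pinned in and TGF-beta added to 500 pg/mL final. After 18 h, GFP was imaged per cell and summed per well.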
DT40 TDP1 no CPT: qHTS for Inhibitors of human tyrosyl-DNA phosphodiesterase 1 (TDP1): qHTS in cells in absence of CPT; hit rate 15% among 420,000; Potency, µM (doses to about 46.2 µM), actives largely listed as inhibitors; DT40 Tdp1-/- hTDP1 cells, no CPT, ATP luminescence, 48 h; note: nearly all actives have a fitted effect of over 55% in size
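No-CPT arm: Tdp1-/-;hTDP1 DT40 cells (400/well) plus compounds, incubated ≥48 hr at 37 °C. Readout CellTiter-Glo luminescence.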
TDP1 block: qHTS Assay for Inhibitors of Tyrosyl-DNA Phosphodiesterase (TDP1) | Tyrosyl-DNA phosphodiesterase 1 (Homo sapiens), Q9NUW8 | recombinant TDP1, AlphaScreen DNA substrate cleavage | Potency, µM (series often up to 130 µM), actives largely listed as inhibitors | hit rate 0.28% among 350,000; note: nearly all actives have a fitted effect of over 40% in size
Target sequence (Q9NUW8 whole entry, looked up): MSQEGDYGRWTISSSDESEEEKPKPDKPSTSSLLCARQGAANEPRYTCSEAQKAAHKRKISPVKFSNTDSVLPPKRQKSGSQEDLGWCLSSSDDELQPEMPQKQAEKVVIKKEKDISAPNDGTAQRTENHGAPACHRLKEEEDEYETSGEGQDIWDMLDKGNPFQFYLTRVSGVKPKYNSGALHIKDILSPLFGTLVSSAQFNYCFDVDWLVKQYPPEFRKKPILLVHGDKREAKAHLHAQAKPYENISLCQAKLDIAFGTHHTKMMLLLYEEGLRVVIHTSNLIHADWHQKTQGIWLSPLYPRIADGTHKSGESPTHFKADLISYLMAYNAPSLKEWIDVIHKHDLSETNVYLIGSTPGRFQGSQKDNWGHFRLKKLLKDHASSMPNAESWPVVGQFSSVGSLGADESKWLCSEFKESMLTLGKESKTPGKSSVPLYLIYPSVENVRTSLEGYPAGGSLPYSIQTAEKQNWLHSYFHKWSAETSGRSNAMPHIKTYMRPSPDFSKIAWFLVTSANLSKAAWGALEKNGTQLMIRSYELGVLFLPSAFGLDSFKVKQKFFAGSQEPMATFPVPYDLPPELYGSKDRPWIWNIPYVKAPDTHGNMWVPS
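Recombinant E. coli-expressed Tdp1 (1 nM) preincubated with compound 15 min at RT, then 5'-biotin/3'-phosphotyrosine-FITC DNA substrate (15 nM) added for 5 min. AlphaScreen beads (10 ug/ml) added, 10 min RT; tyrosine-FITC cleavage read as signal loss.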
A number is an active result; – = inactive; ? = inconclusive; · = not tested or not shown; [ ] = another dose, or the depositor's remark. A selection: hits, their analogues and other compounds. The true share with any hit is near 18%. Unless noted, calls come from the whole dose curve; as a rule, active = well fitted curve in the direction sought with a large enough effect; inconclusive = small, poorly fitted or top-dose-only effect, or another doubt; inactive = no such curve, though single readings can be large; an effect the other way counts as inactive or inconclusive.

SMILES | IL-1B inflam inh | HepG2 viability | DT40 TDP1 CPT | TGFb SMAD3 inh | DT40 TDP1 no CPT | TDP1 block
O=C(Nc1ccc(S(=O)(=O)NCc2ccco2)cc1)c1ccc2ccccc2n1 | – | – | ? | – | 20.6µM | –
CSc1nnc2n(C)c3c(c(=O)n12)C1(CCCC1)Cc1ccccc1-3 | – | – | ? | – | 25.9µM | –
C/C(=N\NC(=O)c1csc(C)c1C)c1ccc(Cl)s1 | – | – | 23µM | – | 23µM | –
Cc1cccc(C)c1NC(=O)C(c1cccs1)N(Cc1ccco1)C(=O)Cn1nnc2ccccc21 (stereo not drawn) | – | – | ? | – | 10µM | –
N[C@@H](Cc1cc(-c2ccc(Cl)cc2Cl)cc(CP(=O)(O)O)c1O)C(=O)O | · | · | – | · | – | –
CN(NC(=O)COc1ccccc1)C1=NS(=O)(=O)c2ccccc21 | – | – | – | – | – | –
OC(COc1ccc2ccccc2c1)CN1CCCC1 (stereo not drawn) | – | – | – | – | – | –
NC(C(=O)O)C1ON=C(Cl)C1O (stereo not drawn) | – | – | 5.8µM | – | 5.8µM | ·
COc1ccc(-c2cc(C(F)(F)F)nc(SCC(=O)N3CCC(C)CC3)n2)cc1 | · | – | ? | – | ? | –
COC(=O)c1sc(NC(=O)c2cc3nc(-c4ccc(Br)cc4)cc(C(F)(F)F)n3n2)c(C(=O)OC)c1C | · | – | ? | – | ? | –
COc1cc(OC)c(NC(=O)Nc2nnc(N(C)C3CCCCC3)s2)cc1Cl | · | – | 21µM | – | 8.2µM | –
COc1ccc(Sc2nnc(Cc3ccccc3)c3ccccc23)cc1 | · | – | ? | – | ? | –
COc1cccc(/C=C2/Sc3ccc(C(=O)NCCN4CCCCCC4)cc3NC2=O)c1 | – | 16µM | ? | 10µM | ? | –
COc1ccc(NC(=O)c2cc(-c3cc(F)ccc3OCC3CCCO3)n[nH]2)c(C)c1 (stereo not drawn) | -66 | – | ? | – | ? | ·
Cc1cc(C)cc(NC(=O)CCc2c(C)nn(-c3ccc(N4CCCC4)nn3)c2C)c1 | · | – | 21µM | – | 26µM | –
Cc1n(Cc2ccccc2)c2cc([N+](=O)[O-])ccc2[n+]1Cc1ccccc1 | – | – | ? | – | 21µM | ·
Cc1ccc(NC(=O)Nc2nnc(SCC(=O)Nc3ccc(F)cc3F)s2)cc1 | · | – | – | – | – | –
O=C(c1ccc(CS(=O)c2cccc(Cl)c2)o1)N1CCN(c2ccccn2)CC1 (stereo not drawn) | – | – | ? | ? | 9.2µM | –
CCCCN(C)CCNC(=O)CCn1nc(-c2ccc(Cl)cc2)ccc1=O | – | – | – | – | – | ·
CC(O)(c1ccc(Cl)cc1)c1ccc(Cl)cc1 | · | · | · | · | · | –
CCOc1ccc(NC(=O)CSc2nnnn2C2CCCC2)cc1 | – | – | – | – | ? | –[0.0935 µM]
COc1ccc(Nc2ncc3c(n2)CCN(Cc2ccccc2C)C3)c(OC)c1 | · | – | ? | – | 10.3µM | –
CSS(=O)(=O)c1cccc2cccnc12 | – | – | 5.8µM | ? | 5.8µM | ·
CCCCN1CCc2c(c3ccccc3n2Cc2ccccc2)C1 | – | – | 16µM | ? | 23µM | ·
N#Cc1cnn2c(-c3cccc([N+](=O)[O-])c3)ccnc12 | – | – | – | – | – | –
COCCN1C(=O)c2[nH]nc(-c3cc(C)ccc3O)c2C1c1ccc(C(C)C)cc1 (stereo not drawn) | · | – | ? | ? | ? | –
CC(CC(=O)Nc1ccc2c(c1)c(=O)n(C)n2Cc1ccc(F)cc1)C(F)(F)F (stereo not drawn) | – | – | ? | – | ? | ·
COc1cc2c(cc1OC)C(c1ccc3c(c1)OCO3)CC(=O)N2 (stereo not drawn) | – | – | – | – | ? | –
